According to the supplement of paper PMC13380429:

Test system: Vero E6 infected with SARS-CoV-2
Assay: inhibition of SARS-CoV-2 cytopathic effect; higher = more antiviral protection, active = above 15
Conditions: 48 h

Measured: inhibition of SARS-CoV-2 cytopathic effect

NCc1ccccc1CC(=O)N[C@@H]1C(=O)N2C(C(=O)O)=C(CSc3nnnn3CC(=O)O)CS[C@H]12 [ceforanide]
inactive: 1 nM 0.96% | 8.33 nM 0.98% | 100 nM -0.17% | 833.33 nM 2.04% | 10000 nM 2.57%

CN1[C@@H]2CC[C@H]1C[C@@H](OC(=O)[C@H](CO)c1ccccc1)C2 [hyoscyamine]
inactive: 1 nM 1.06% | 8.33 nM -0.12% | 100 nM 0.93% | 833.33 nM -0.12% | 10000 nM -0.51%

CC(C)(C)[C@]1(O)CC2OC(=O)CC23C(=O)OC2OC(=O)[C@H](O)C231 (stereo not given in full) [bilobalide]
inactive: 1 nM -0.27% | 8.33 nM 0.92% | 100 nM 0.44% | 833.33 nM -0.26% | 10000 nM -0.37%

O=C(NCCCCN1CCN(c2cccc(Cl)c2Cl)CC1)c1ccc2c(c1)Cc1ccccc1-2
inactive: 1 nM 0.39% | 8.33 nM 2.85% | 100 nM -2.31% | 833.33 nM -1.17% | 10000 nM -3.44%

O=c1ccc2ccc(O)c(O)c2o1 [daphnetin]
inactive: 1 nM -1.96% | 8.33 nM 2.35% | 100 nM -2.13% | 833.33 nM 4.54% | 10000 nM 2.15%

CCN(CC)C(=O)Nc1ccc(OCC(O)CNC(C)(C)C)c(C(C)=O)c1 (stereo not given) [celiprolol]
inactive: 1 nM -3.29% | 8.33 nM 0.91% | 100 nM -0.73% | 833.33 nM -0.15% | 10000 nM -0.87%

Cn1nnc(-c2ccc(-c3ccc(N4C[C@H](COP(=O)(O)O)OC4=O)cc3F)cn2)n1 [tedizolid-phosphate]
inactive: 1 nM -1.65% | 8.33 nM -1.24% | 100 nM -0.65% | 833.33 nM 1.74% | 10000 nM 1.44%

Cc1ncc(-c2csc(N=C(N)N)n2)[nH]1 [zaltidine]
inactive: 1 nM 2.21% | 8.33 nM -0.85% | 100 nM -3.06% | 833.33 nM -1.56% | 10000 nM -0.54%

Clc1cccc(/C=N/N=C/c2cccc(Cl)c2)c1 [3,3'-dichlorobenzaldazine]
inactive: 1 nM 2.78% | 8.33 nM 1.74% | 100 nM 1.33% | 833.33 nM 1.92% | 10000 nM 1.46%

CCS(=O)(=O)c1cccc(-c2cc(C(=O)NC3CCN(C)CC3)c(C)c3[nH]c4ncc(C)cc4c23)c1
inactive: 1 nM 3.23% | 8.33 nM 0.63% | 100 nM 1.19% | 833.33 nM -0.44% | 10000 nM -2.17%

CCOC(=O)N1CSC[C@H]1C(=O)O [telmesteine]
inactive: 1 nM 1.96% | 8.33 nM 2.23% | 100 nM 2.74% | 833.33 nM 4.95% | 10000 nM -0.12%

CC/C=C(\C(=O)N[C@@H]1C(=O)N2C(C(=O)OCOC(=O)C(C)(C)C)=C(COC(N)=O)CS[C@H]12)c1csc(N)n1 [cefcapene-pivoxil]
inactive: 1 nM -0.85% | 8.33 nM -2.87% | 100 nM -0.76% | 833.33 nM 1.69% | 10000 nM -0.26%

Nc1ccc(F)cc1NC(=O)c1ccc(CNC(=O)/C=C/c2cccnc2)cc1 [chidamide]
inactive: 1 nM 0.62% | 8.33 nM 0.21% | 100 nM -1.13% | 833.33 nM 1.82% | 10000 nM -0.06%

CC(C)C1=C2[C@H]3CC[C@@H]4[C@@]5(C)CC[C@H](OC(=O)CC(C)(C)C(=O)O)C(C)(C)[C@@H]5CC[C@@]4(C)[C@]3(C)CC[C@@]2([C@@H](O)CN(CCN(C)C)Cc2ccc(Cl)cc2)CC1=O
inactive: 1 nM -0.51% | 8.33 nM 1.17% | 100 nM -0.05% | 833.33 nM 0.73% | 10000 nM -1.86%

O=C(NCCO)c1cccc(-c2cc(Nc3ccc(OC(F)(F)F)cc3)ncn2)c1
inactive: 1 nM 0.82% | 8.33 nM 1.06% | 100 nM 2.91% | 833.33 nM 3.22% | 10000 nM 0.55%

CN1CCN(c2ccc3[nH]c(-c4ccc5[nH]c(-c6ccc(O)cc6)nc5c4)nc3c2)CC1 [pibenzimol]
inactive: 1 nM -0.58% | 8.33 nM -1.08% | 100 nM 1.05% | 833.33 nM 2.62% | 10000 nM 4.07%

CCC[C@@H]1CC(=O)N([C@@H](CC)C(N)=O)C1 [Brivaracetam]
inactive: 1 nM -0.93% | 8.33 nM -1.72% | 100 nM -2.91% | 833.33 nM -2.52% | 10000 nM 1.45%

CN1CCCCC1CCN1c2ccccc2Sc2ccc([S+](C)[O-])cc21 (stereo not given) [mesoridazine]
inactive: 1 nM -0.86% | 8.33 nM -1.76% | 100 nM -0.98% | 833.33 nM -3.35% | 10000 nM -3.76%

COc1ccc(Cn2ccc3ccc(C(=O)NO)cc32)cc1
inactive: 1 nM 0.35% | 8.33 nM 0.42% | 100 nM 3.29% | 833.33 nM 1.7% | 10000 nM -2.47%

Nc1ccc(C(=O)Oc2ccccc2)c(O)c1 [phenyl-aminosalicylate]
inactive: 1 nM -11% | 8.33 nM -5.77% | 100 nM -10.6% | 833.33 nM -10.7% | 10000 nM -9.73%

Cc1nc2sccn2c(=O)c1CCN1CCC(=C(c2ccccc2)c2ccc(F)cc2)CC1
inactive: 1 nM 1.18% | 8.33 nM -2.89% | 100 nM 0.46% | 833.33 nM 2.57% | 10000 nM 1.02%

O=C(/C=C/c1ccc(O)c(O)c1)O[C@H](Cc1ccc(O)c(O)c1)C(=O)O [rosmarinic-acid]
inactive: 1 nM 2.8% | 8.33 nM 3.5% | 100 nM 2.25% | 833.33 nM 3.06% | 10000 nM 3.05%

Cc1cc(-c2ccc(CC(=O)Nc3ccc(-c4cccnc4)cc3)cc2)ccn1
inactive: 1 nM -2.73% | 8.33 nM -2.58% | 100 nM -2.93% | 833.33 nM 4.57% | 10000 nM 7.2%

O=C(O)[C@H]1CN(C/C=C/P(=O)(O)O)CCN1 [midafotel]
inactive: 1 nM -2.43% | 8.33 nM -0.69% | 100 nM 0.17% | 833.33 nM 1.03% | 10000 nM 3.52%

N#Cc1ccncn1 [4-pyrimidinecarbonitrile]
inactive: 1 nM 3.43% | 8.33 nM 1.7% | 100 nM 4.16% | 833.33 nM 0.49% | 10000 nM -3.8%

Cc1ccc(S(=O)(=O)Cc2nc(-c3ccc(C(=O)NCc4cccnc4)cc3)oc2C)cc1
inactive: 1 nM -2.69% | 8.33 nM -2.16% | 100 nM -15.4% | 833.33 nM -19.2% | 10000 nM -16.4%

CC(C)(Sc1cc(C(C)(C)C)c(O)c(C(C)(C)C)c1)Sc1cc(C(C)(C)C)c(O)c(C(C)(C)C)c1 [probucol]
inactive: 1 nM -0.06% | 8.33 nM 2.66% | 100 nM 0.1% | 833.33 nM -0.2% | 10000 nM 1.98%

O=C(NCc1ccncc1)C12CC3CC(C1)CC(c1ccc(Cl)cc1)(C3)C2
inactive: 1 nM 2.05% | 8.33 nM -4% | 100 nM -2.61% | 833.33 nM -2.22% | 10000 nM -5.2%

COc1ccccc1NC(=O)OCC1CCN(C(=O)OC(C)(C)C)CC1
inactive: 1 nM 0.55% | 8.33 nM -0.78% | 100 nM 1.48% | 833.33 nM -0.14% | 10000 nM 0.81%

O=C(NCc1ccc(OC(F)(F)F)cc1)C1c2ccccc2C(=O)N1C1CCOCC1 (stereo not given)
inactive: 1 nM -3.69% | 8.33 nM -4.75% | 100 nM -1.62% | 833.33 nM -1.7% | 10000 nM 2.59%

Cn1cncc1[C@@](N)(c1ccc(Cl)cc1)c1ccc2c(c1)c(-c1cccc(Cl)c1)cc(=O)n2C [tipifarnib]
inactive: 1 nM 0.24% | 8.33 nM 0.1% | 100 nM 1.79% | 833.33 nM 2.2% | 10000 nM -9.4%

Nc1nc(=O)[nH]cc1F [flucytosine]
inactive: 1 nM -1.58% | 8.33 nM -2.1% | 100 nM 0.5% | 833.33 nM 2.44% | 10000 nM 1.48%

O=C(O)c1cc2ccccc2s1
inactive: 1 nM -0.94% | 8.33 nM -1.01% | 100 nM -0.94% | 833.33 nM -0.45% | 10000 nM 0.62%

O=C(O)[C@@H]1C[C@@H](O)CN1 [L-hydroxyproline]
inactive: 1 nM -3.79% | 8.33 nM -1.12% | 100 nM -0.27% | 833.33 nM -1.36% | 10000 nM -3.93%

CC[C@H](C)C[C@H](C)CCCCCCCCC(=O)N[C@H]1C[C@@H](O)[C@@H](NCCN)NC(=O)[C@@H]2[C@@H](O)CCN2C(=O)[C@H]([C@H](O)CCN)NC(=O)[C@H]([C@H](O)[C@@H](O)c2ccc(O)cc2)NC(=O)[C@@H]2C[C@@H](O)CN2C(=O)[C@H]([C@@H](C)O)NC1=O [caspofungin]
inactive: 1 nM 0.56% | 8.33 nM 0.765% | 100 nM -1.58% | 833.33 nM 0.425% | 10000 nM 5.37%

FC(F)OC(F)(F)C(F)Cl (stereo not given) [enflurane]
inactive: 1 nM 1.24% | 8.33 nM 0.43% | 100 nM 1.56% | 833.33 nM -3.51% | 10000 nM -3.14%

Cc1csc(-c2nnc(Nc3ccc(Oc4ncccc4-c4ccnc(N)n4)cc3)c3ccccc23)c1
inactive: 1 nM -1.03% | 8.33 nM -3.23% | 100 nM -5.41% | 833.33 nM -4.07% | 10000 nM -4.59%

N=C(N)NCCC[C@H](N)C(=O)O [L-arginine]
inactive: 1 nM 2.26% | 8.33 nM 3.4% | 100 nM -3.93% | 833.33 nM 1.97% | 10000 nM 1.83%

Oc1cccc2cccnc12 [oxyquinoline]
inactive: 1 nM -1.21% | 8.33 nM -0.58% | 100 nM 0.04% | 833.33 nM 2.84% | 10000 nM -0.31%

CC(=O)OCC1=C(C(=O)O)N2C(=O)[C@@H](NC(=O)CCCC(N)C(=O)O)C2SC1 (stereo not given in full) [cephalosporin-c-zn]
inactive: 1 nM -4.01% | 8.33 nM -0.13% | 100 nM -2.05% | 833.33 nM 3.87% | 10000 nM 1.87%

C=C1/C(=C\C=C2/CCC[C@]3(C)[C@@H]([C@H](C)CCCC(O)(C(F)(F)F)C(F)(F)F)CC[C@@H]23)C[C@@H](O)C[C@@H]1O [falecalcitriol]
inactive: 1 nM -0.53% | 8.33 nM 0.41% | 100 nM -1.28% | 833.33 nM 0.88% | 10000 nM -2.37%
